Reference: ChEMBL document CHEMBL3988442, “University of Dundee, Small-Polar-MMV Screening Library” (2021)
About 13,000 (27%) of roughly 48,000 compounds showed an effect of 50% or more. This is one part of the list.

Each molecule was assayed on Wolbachia pipientis (assay: Anti-Wolbachia Cell-Based Screen). Details: 5 µM.
Assay type: functional
Set-up: scale not given: in the data most compounds retested in dose-response had high values

Row | SMILES | Percent Effect [%]
1 | N#CC1COCCN1C(=O)c1cccc2cc[nH]c12 (stereo unspecified) | 105.1
2 | Cn1cc(CN2CCC[C@]3(C(=O)O)CN(c4ncccn4)C[C@@H]3C2)cn1.O=C(O)C(F)(F)F | 8.279
3 | O=C(Cn1ccc(=O)[nH]c1=O)Nc1ccccc1F | -14.53
4 | Cn1ccnc1CN1CC[C@@H](NS(C)(=O)=O)[C@@H]1Cc1ccccc1.O=C(O)C(F)(F)F | 9.127
5 | Cc1cc(C(=O)Nc2ccc(OC3CCOCC3)c(C)c2)[nH]n1 | -9.28
6 | Cc1nn(C)c2nc(N(C)CCN(C)C)sc12 | -12.15
7 | COC[C@H]1CN(CC2CC2)C(=O)[C@@H]2CCN(Cc3ccoc3)CC[C@H]12.O=C(O)C(F)(F)F | -27.64
8 | CN(Cc1ccc(O)cc1)C(=O)NCc1nnc2n1CCCCC2 | 89.08
9 | Cc1nc(C)n(CC2CCCN2Cc2ncc(-c3ccccc3)o2)n1 (stereo unspecified) | 119.8
10 | Fc1cnc(N2CCC3(CC2)CN(Cc2ccccn2)CCO3)nc1.O=C(O)C(F)(F)F.O=C(O)C(F)(F)F | 3.828
11 | CC(C)C[C@H](N)COc1cccc(F)c1Oc1ccccc1 | 86.38
12 | CN(C)C(=O)COCC1CN(CC2CCOCC2)Cc2ncn(C)c21 (stereo unspecified) | 99.32
13 | CCN1CC2(CCC1=O)CCN(Cc1nncn1C)CC2 | -22.02
14 | COCc1cnc2n1CCN(C(=O)c1ccc3ccccc3n1)C2C.O=C(O)C(F)(F)F (stereo unspecified) | -39.11
15 | CCN1CCc2[nH]cnc2C12CCN(c1ncc(C(=O)O)cc1Cl)CC2 | 3.404
16 | COCCC(=O)N1CCC2(CCCN(Cc3cc(OC)ccc3F)C2)C1 (stereo unspecified) | -0.03102
17 | CN1Cc2c(C(=O)N3CCOCC3)ncn2-c2ccccc2S1(=O)=O | -2.827
18 | CC(NS(N)(=O)=O)c1ccc(OCc2ccc(F)cc2)cc1 (stereo unspecified) | 111.6
19 | Cc1cnn(CCNC(C)C(=O)NCCc2cccs2)c1 (stereo unspecified) | 5.747
20 | CN(C)c1cnn(CC(=O)N2CCCCCC2)c(=O)c1 | 2.501
21 | Cc1cncc(C(=O)N2C[C@@H](C(=O)O)[C@H](C(C)C)C2)c1 | 102.6
22 | CCOc1ncnc2c1CCN(C(=O)c1cnccn1)CC2 | 5.086
23 | c1cc(-c2nnc([C@H]3CCN(C4CCCCC4)C3)o2)ccn1 | -11.18
24 | COc1cccc(C(CO)NC(=O)Cc2cccc(C)c2)c1 (stereo unspecified) | -8.321

Row | SMILES | Percent Effect [%]
25 | O=C(NCCCn1cncn1)N1CCCC(N2CCCC2)C1 (stereo unspecified) | -12.43
26 | Cc1c(Br)cccc1CNC1(CCO)CCOCC1 | -8.762
27 | CC(C)N(C)Cc1cnc2n1CCN(Cc1ccsc1)C2.O=C(O)C(F)(F)F.O=C(O)C(F)(F)F | 107.2
28 | CCc1nc(C)sc1CN1C[C@@H](C)[C@@](C)(O)C1 | 98.2
29 | CNC(=O)c1ccc(CNCc2ccc(SC)c(OC)c2)cc1 | -3.705
30 | COCC1CN(S(=O)(=O)Cc2ccc(C)cc2)Cc2c1cnn2C.O=C(O)C(F)(F)F (stereo unspecified) | -11.46
31 | COCCCC1CCCCN1Cc1cc(F)ccc1-n1cccn1 (stereo unspecified) | -9.489
32 | O=C(CN1CCNCC1)NCc1ccc2sccc2c1 | -21.43
33 | Cc1noc(C)c1CN1CCOC2(CCCN(c3ccccn3)C2)C1 (stereo unspecified) | -3.1
34 | Cc1csc(C(C)(C)NCC(=O)N2CCCC(C(N)=O)C2)n1 (stereo unspecified) | -19.83
35 | CN(C)CCCNc1ncnc2cccc(F)c12 | -15.41
36 | Cc1nnc(N2C[C@@H](OCC3CCCC3)[C@H]3OCCC[C@H]32)s1.O=C(O)C(F)(F)F | -7.489
37 | C[C@@H]1CN(C2(C(=O)N(C)C)Cc3ccccc3C2)C[C@H](C)O1 | 1.411
38 | CN1CCN(CCC(F)(F)C(F)F)CC12CCNC(=O)CC2 (stereo unspecified) | 7.69
39 | CN(Cc1ccc(Cl)cc1)S(=O)(=O)N(C)Cc1cnn(C)c1 | -1.179
40 | CCCOc1ccccc1CN[C@@H]1CCC[C@H]1Cc1cc(C)no1.O=C(O)CC(O)(CC(=O)O)C(=O)O | 112
41 | COC(=O)c1ccc(NC2CCN(CC(F)(F)F)C2=O)cc1C (stereo unspecified) | 4.628
42 | COCCc1noc(CN2CCCC(Cn3cncn3)C2)n1 (stereo unspecified) | 89.51
43 | CCn1nc2c(cc1=O)CN(CC(=O)Nc1cc(C(C)C)no1)CC2 | -9.725
44 | CSCc1ccc(C(=O)N2CCN(CC(C)O)CC2)cc1 (stereo unspecified) | 99.74
45 | COc1ccc(-c2cc(C3CCCCCN3S(=O)(=O)N(C)C)on2)cc1 (stereo unspecified) | -9.2
46 | Cc1csc(CN(C)S(=O)(=O)c2ccc(C)c(N(C)C)c2)n1 | 11.95
47 | O=S(=O)(CC1CCCCC1)NCc1ccnc(O)c1 | -10.25
48 | NC(=O)c1cccc(CCNC(=O)N2CCCC2)c1 | -5.891

Row | SMILES | Percent Effect [%]
49 | COc1cc(CN2CCN(c3cccc(OC)c3)C(=O)C2)cc(OC)c1 | -15.09
50 | CC1CN(C)CCN1C(=O)c1ccc(-n2cnnc2)cc1 (stereo unspecified) | -8.678
51 | CN1CCN(C)C2(CCN(Cc3ccc(C4CCCCO4)o3)CC2)C1 (stereo unspecified) | 27.87
52 | CC1CCN(CCCNS(=O)(=O)c2cc(F)cc(F)c2)CC1.Cl | -12.88
53 | COCCN1CCC(NCc2cccnc2)C1 (stereo unspecified) | -0.4239
54 | Cc1noc([C@@H]2C[C@@H]3CCN(CC4CC4)C[C@H]3O2)n1.O=C(O)C(F)(F)F | -0.5641
55 | CNC(=O)[C@@]12CCO[C@@H]1CCN(S(=O)(=O)c1cccc(F)c1)C2 | -9.413
56 | O=C(CN1CCCCC1Cn1cccn1)NC1CCOCC1 (stereo unspecified) | -17.79
57 | CCOC1CCN(C(=O)c2cc(-c3ccc(Cl)cc3)on2)CC1 | -1.009
58 | Cc1ccc(SCC(=O)NS(=O)(=O)c2ccc3c(c2)OCCO3)cc1 | -12.07
59 | CC1CN(CC(=O)NCCc2ccncc2)Cc2ccccc2O1 (stereo unspecified) | -8.36
60 | OC(CN1CCCCCCC1)c1ccc(F)cc1 (stereo unspecified) | -2.886
61 | COCCCNc1nccc(-c2c[nH][nH]c2=O)n1 | 1.466
62 | CCN1CCN(c2ccc(C(=O)NC(C)CCOC)cc2)CC1 (stereo unspecified) | -9.084
63 | COc1cccc(CN2CCC3(CCN(c4ncc(F)cn4)CC3)C2)c1.O=C(O)C(F)(F)F | -1.729
64 | COCCN(CCC#N)S(=O)(=O)c1ccc(F)cc1Cl | -17.33
65 | O=C(c1n[nH]c(=O)c2ccccc12)N1CCCCC1c1ccn[nH]1 (stereo unspecified) | -2.968
66 | CNC(=O)c1ccc(-n2c(COCC(=O)O)nc3c(C)cccc32)o1 | -7.772
67 | O=C(O)CC(O)(CC(=O)O)C(=O)O.c1ccc([C@@H]2CN(Cc3cccnc3)C[C@H]2c2cc[nH]n2)cc1 | 104
68 | c1ccc(CCCN2CC(n3cccn3)C2)cc1 | 3.552
69 | O=C(c1cc2ccccc2o1)N1CCN(Cn2cc(Cl)cn2)CC1 | -7.476
70 | CC(C)C(C)NC(=O)Nc1ccc(CC(N)=O)cc1 (stereo unspecified) | 98.71
71 | COc1ccccc1CN1C(=O)O[C@@H]2CN(c3nccs3)C[C@@H]21 | -9.448
72 | c1cc(CCN2CCCC2CN2CCCCC2)ccn1 (stereo unspecified) | 39.01

Row | SMILES | Percent Effect [%]
73 | COC(=O)c1cc(CN2CCN(c3nc(C)cnc3C)CC2)ccc1O | -22.17
74 | O=C(NCC1CC(=O)N(CCc2ccccc2)C1)c1ccon1 (stereo unspecified) | 4.92
75 | CN(C)C(=O)CN1CCCN(CC2CCOc3ccccc3C2)CC1 (stereo unspecified) | -6.111
76 | O=C(NCc1ccc(-n2cncn2)nc1)c1cc[nH]n1 | 86.29
77 | CNC(=O)c1cccc(CN2CCN(C3=NCC(C)(C)S3)CC2)c1 | 103.7
78 | COCCNC(=O)NCCn1nc(C(F)(F)F)n(C)c1=O | 0.0676
79 | CC(Cn1cccn1)NC(=O)NCCCN1CCc2ccccc21 (stereo unspecified) | -6.742
80 | CCC1=N[C@@]2(CC[C@@H]3CN(C(=O)Nc4ccc(F)cc4)C[C@@H]32)C(=O)N1 | -8.843
81 | CN1CC(C(=O)N2CCC(Oc3ccccc3Cl)CC2)CC1=O (stereo unspecified) | 1.662
82 | COCCN(C)C[C@@H]1CN(C(=O)c2ccc(O)c(C)c2)C[C@@H]1CO | 126
83 | COc1cc(N2CCC3(CC2)CC(N2CCN(C)CC2)CO3)ncn1.O=C(O)C(F)(F)F.O=C(O)C(F)(F)F (stereo unspecified) | -26.84
84 | CCS(=O)(=O)c1ncc(CN(C)Cc2ccccc2Cl)n1CCOC | 6.102
85 | O=C(CCCc1cn[nH]c1)N1C[C@@H](CN2CCCCCC2)[C@@H](CO)C1 | 0.3132
86 | Cc1nc(CNCC2COCc3c(-c4ccoc4)nnn3C2)cs1 (stereo unspecified) | -8.682
87 | CC(=O)N1CCC(C(=O)N(CC(F)F)c2cccc(Cl)c2)CC1 | 3.709
88 | Cc1csc(N2CCCN(C(=O)CCN3CCCC3=O)CC2)n1 | 4.733
89 | CCn1nccc1CN(C)C(=O)Cn1nc(C)cc1C | 69.47
90 | CC(C)(C)OC(=O)NC(C)(C)c1noc(CSc2ccccn2)n1 | 18.32
91 | O=C(O)C(F)(F)F.O=C(O)C(F)(F)F.O=C1COC2(COCCN(Cc3cccnc3)C2)CN1c1ccccc1 (stereo unspecified) | -10.32
92 | COc1nn(C)c2c1CCCN(C(=O)c1cccc3cccnc13)C2.O=C(O)C(F)(F)F | 97.34
93 | Cc1noc(C(C)C)c1C(=O)NCc1cccc(CN(C)C)c1 | 74.15
94 | O=C(Nc1c(F)cccc1F)N1CC(c2nc(C3CC3)no2)C1 | 16.35
95 | CCOc1cc(NC(=O)C2CC(=O)N(c3cccc(OC)c3)C2)ncn1 (stereo unspecified) | -2.704
96 | Cn1cc(C(=O)CC2CCCN2C(=O)c2ccncc2F)cn1 (stereo unspecified) | 96.19

Row | SMILES | Percent Effect [%]
97 | COCCC1(CNC(=O)NCC2CCCS2)CCCC1 (stereo unspecified) | -6.803
98 | CC1CCN(c2nc(O)cc(C3CC(=O)N(C4CCCCC4)C3)n2)CC1 (stereo unspecified) | 162.6
99 | COc1ccc2c(c1)CCCN2Cc1nc2c(cnn2C)c(=O)[nH]1 | -6.912
100 | COCCN(C)C(=O)Nc1ccc(C(=O)NCCC(=O)OC)cc1 | 9.449
101 | CCn1ccnc1CN(C)Cc1nc(Cc2ccccc2Cl)no1 | -11.87
102 | O=C(NCc1nnnn1-c1ccccc1)c1ccc(C2CCCO2)s1 (stereo unspecified) | 107.3
103 | Cc1nc(C)c(C(=O)NCC(c2ccccc2Cl)N2CCOCC2)s1 (stereo unspecified) | 6.115
104 | Cc1cccc(C(=O)N2CCC3(CC2)CC(c2ccccc2)C(=O)N3)c1 (stereo unspecified) | -4.545
105 | Cn1nc(CNC(=O)CN2C(=O)CCC2=O)cc1C1CC1 | -2.201
106 | CNC(=O)CN1CC[C@H]2CN(C(=O)c3ccc(C)cc3)C[C@H]2C1.O=C(O)C(F)(F)F | 117
107 | Cc1nc(CNC(=O)NCc2ccc(OCC3CC3)nc2)cs1 | -6.746
108 | COCC(=O)N1CCN(C(C)c2ncc(-c3ccccc3)o2)CC1 (stereo unspecified) | 108.5
109 | O=C(C[C@H]1[C@H]2CN(Cc3ccsc3)C[C@@H]12)N1CCCC1.O=C(O)C(F)(F)F | -30.77
110 | COc1c(CNCc2ccccc2Cn2cccn2)c(C)nn1C | 10.98
111 | C=C(C)Cn1ccc2cc(OC)c(F)cc2c1=O | -16.88
112 | Cc1cc(-c2cnc(NCc3ccc4c(c3)OCO4)nc2C(C)C)on1 | 111.2
113 | COc1ccc(Br)cc1CC(=O)Nc1cc(C)n[nH]1 | -11.39
114 | Fc1ccc(CN2CCc3ncnc(C4CC4)c3CC2)cc1.O=C(O)C(F)(F)F | 98.26
115 | CO[C@@H]1CN(c2ccccc2)S(=O)(=O)[C@@]12CCN(Cc1cncs1)C2 | 104.5
116 | O=C(CCCc1ccccn1)N1CCCC1c1noc(C2CC2)n1 (stereo unspecified) | 105.7
